Results: PubChem BioAssay
The source made the active and inactive calls.

How the values were obtained:
[1] = binders of probe aFSTL3 on microarray, primary screen, stem cell growth factor project, biochemical, small-molecule microarray, fluorescence 635/667 (AID 1064); conditions: higher = more signal;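 also: measures binding of the biotinylated anti-FSTL3 antibody to printed compounds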
[2] = binders from COS7 lysate, DM2A8 probe, primary screen, torsin A project, cell lysate, small-molecule microarray, fluorescence 635/667 (AID 1065); conditions: higher = more signal, COS7 lysate expressing mutant human TOR1A
[3] = binders of probe aFGF2 on microarray, primary screen, stem cell growth factor project, biochemical, small-molecule microarray, fluorescence 635/667 (AID 1067); conditions: higher = more signal;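 also: measures binding of biotinylated aFGF2 protein to printed compounds on slides; z-score merges feature fluorescence and signal-to-noise across triplicate slides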
[4] = binders of probe aFGF10 on microarray, primary screen, stem cell growth factor project, biochemical, small-molecule microarray, fluorescence 635/667 (AID 1071); conditions: higher = more signal;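 also: score merges 667 nm spot intensity and signal to noise from triplicate slides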
[5] = target: Neurogenic locus notch homolog protein 2 (Homo sapiens) (UniProt Q04721); assay: Notch2 binders on small-molecule microarrays, primary screen, biochemical, small-molecule microarray, 635 nm fluorescence, stem cell growth factors (AID 1073); conditions: Notch2 binding, higher = more signal
Chain of Neurogenic locus notch homolog protein 2 (Homo sapiens) (Q04721 whole entry, looked up, canonical isoform): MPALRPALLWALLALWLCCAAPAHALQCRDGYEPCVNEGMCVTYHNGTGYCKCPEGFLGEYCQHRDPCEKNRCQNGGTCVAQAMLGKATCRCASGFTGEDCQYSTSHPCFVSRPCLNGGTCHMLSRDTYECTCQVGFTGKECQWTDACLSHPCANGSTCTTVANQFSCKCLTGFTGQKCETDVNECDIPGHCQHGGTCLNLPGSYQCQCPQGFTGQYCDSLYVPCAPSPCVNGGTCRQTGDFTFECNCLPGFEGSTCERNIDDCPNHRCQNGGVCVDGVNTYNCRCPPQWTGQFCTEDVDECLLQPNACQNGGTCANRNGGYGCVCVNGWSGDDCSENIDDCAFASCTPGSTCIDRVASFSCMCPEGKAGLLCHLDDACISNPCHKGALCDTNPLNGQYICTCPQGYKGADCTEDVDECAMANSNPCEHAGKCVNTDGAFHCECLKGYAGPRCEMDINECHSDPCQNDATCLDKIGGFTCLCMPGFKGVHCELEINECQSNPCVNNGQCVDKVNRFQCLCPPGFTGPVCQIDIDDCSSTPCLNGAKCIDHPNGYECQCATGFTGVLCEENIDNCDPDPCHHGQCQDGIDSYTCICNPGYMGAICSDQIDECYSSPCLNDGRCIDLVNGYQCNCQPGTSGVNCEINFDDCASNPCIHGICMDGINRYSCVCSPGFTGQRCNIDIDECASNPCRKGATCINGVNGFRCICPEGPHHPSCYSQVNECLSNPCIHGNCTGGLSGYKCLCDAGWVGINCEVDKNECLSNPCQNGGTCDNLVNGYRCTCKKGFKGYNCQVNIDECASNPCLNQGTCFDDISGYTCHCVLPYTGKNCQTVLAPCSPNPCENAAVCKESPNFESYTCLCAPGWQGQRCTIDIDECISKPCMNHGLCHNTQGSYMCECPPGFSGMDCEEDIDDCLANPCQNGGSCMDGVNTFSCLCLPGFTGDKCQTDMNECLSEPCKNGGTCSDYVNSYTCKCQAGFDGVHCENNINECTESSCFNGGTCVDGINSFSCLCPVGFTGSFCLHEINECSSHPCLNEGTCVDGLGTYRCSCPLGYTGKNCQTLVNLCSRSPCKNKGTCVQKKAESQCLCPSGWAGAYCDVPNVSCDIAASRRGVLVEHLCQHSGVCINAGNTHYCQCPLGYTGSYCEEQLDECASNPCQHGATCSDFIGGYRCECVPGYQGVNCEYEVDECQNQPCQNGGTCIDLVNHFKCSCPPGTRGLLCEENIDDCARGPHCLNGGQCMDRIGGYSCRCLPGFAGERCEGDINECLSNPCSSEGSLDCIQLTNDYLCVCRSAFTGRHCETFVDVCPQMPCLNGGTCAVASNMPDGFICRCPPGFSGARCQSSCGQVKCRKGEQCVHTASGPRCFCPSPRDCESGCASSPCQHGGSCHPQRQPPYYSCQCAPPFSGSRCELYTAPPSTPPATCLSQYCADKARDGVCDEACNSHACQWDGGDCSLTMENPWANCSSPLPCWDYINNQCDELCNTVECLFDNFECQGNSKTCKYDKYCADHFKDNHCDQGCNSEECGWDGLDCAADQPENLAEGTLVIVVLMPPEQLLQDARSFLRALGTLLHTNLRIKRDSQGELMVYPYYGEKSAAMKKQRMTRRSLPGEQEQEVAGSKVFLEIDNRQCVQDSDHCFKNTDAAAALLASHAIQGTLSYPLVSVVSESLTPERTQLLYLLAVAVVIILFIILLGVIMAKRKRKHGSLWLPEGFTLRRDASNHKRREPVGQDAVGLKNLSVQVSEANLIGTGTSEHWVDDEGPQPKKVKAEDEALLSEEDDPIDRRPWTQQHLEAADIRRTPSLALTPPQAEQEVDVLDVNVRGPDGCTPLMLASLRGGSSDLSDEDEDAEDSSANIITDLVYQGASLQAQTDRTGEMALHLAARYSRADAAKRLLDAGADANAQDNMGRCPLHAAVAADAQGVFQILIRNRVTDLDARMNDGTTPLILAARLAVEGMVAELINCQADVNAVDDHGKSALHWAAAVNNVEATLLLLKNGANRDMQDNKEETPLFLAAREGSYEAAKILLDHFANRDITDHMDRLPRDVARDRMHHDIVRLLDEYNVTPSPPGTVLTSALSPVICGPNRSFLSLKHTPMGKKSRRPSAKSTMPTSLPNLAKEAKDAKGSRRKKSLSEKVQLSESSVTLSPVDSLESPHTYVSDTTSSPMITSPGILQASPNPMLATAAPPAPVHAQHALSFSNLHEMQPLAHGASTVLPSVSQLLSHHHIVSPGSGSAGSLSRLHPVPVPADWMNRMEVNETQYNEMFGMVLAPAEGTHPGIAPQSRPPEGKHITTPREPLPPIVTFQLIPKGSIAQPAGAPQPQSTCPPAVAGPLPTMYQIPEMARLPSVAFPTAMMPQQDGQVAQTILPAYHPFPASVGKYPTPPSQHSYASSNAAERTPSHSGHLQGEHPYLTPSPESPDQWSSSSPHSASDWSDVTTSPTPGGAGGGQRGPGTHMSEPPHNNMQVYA

[6] = target: Pro-neuregulin-1, membrane-bound isoform (Homo sapiens) (UniProt Q02297); assay: NRG1 binders on small-molecule microarrays, primary screen, psychiatric disease protein project, biochemical, small-molecule microarray, fluorescence 635/667 (AID 1075); conditions: NRG1 binding, 635 nm fluorescence, higher = more signal;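 also: score combines 667 nm spot fluorescence with signal to noise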
Chain of Pro-neuregulin-1, membrane-bound isoform (Homo sapiens) (Q02297 whole entry, looked up, the tested form may be a part, canonical isoform): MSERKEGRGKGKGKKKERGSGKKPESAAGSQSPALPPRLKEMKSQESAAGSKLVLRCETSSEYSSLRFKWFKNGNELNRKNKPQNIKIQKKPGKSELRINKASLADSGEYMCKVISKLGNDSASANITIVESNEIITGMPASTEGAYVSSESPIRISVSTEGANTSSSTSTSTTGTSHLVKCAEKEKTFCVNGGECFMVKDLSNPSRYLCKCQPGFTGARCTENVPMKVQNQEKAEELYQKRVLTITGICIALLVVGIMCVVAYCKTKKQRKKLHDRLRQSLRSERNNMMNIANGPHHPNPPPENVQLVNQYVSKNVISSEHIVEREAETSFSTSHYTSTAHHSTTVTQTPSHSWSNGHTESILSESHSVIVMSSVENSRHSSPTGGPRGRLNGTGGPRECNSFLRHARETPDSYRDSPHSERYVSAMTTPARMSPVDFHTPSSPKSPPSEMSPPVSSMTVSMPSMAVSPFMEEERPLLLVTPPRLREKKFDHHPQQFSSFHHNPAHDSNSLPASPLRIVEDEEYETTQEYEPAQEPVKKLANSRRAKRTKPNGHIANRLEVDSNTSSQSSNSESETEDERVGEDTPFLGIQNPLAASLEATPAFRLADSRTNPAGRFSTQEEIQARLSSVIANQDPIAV

[7] = tested on: Neuregulin-1 EGF-like domain; assay: binders of neuregulin-1 EGF-like domain, primary screen, biochemical, small-molecule microarray, 635 nm fluorescence (AID 1081); conditions: small-molecule microarray binding, higher = more signal;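 also: binding of the protein to compounds printed on small-molecule microarray slides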
[8] = FRG1 promoter luciferase signal modulators, primary screen, FRG1 inhibition for FSHD, cell-based, C2C12 myotubes, firefly/Renilla luciferase, luminescence (AID 1084); conditions: higher = more signal, called active from +8 up or from −8 down
[9] = binders of probe aFST on microarray, primary screen, stem cell growth factor project, biochemical, small-molecule microarray, fluorescence 635/667 (AID 1086); conditions: higher = more signal;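 also: score merges 667 nm fluorescence with signal-to-noise of each printed compound spot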
[10] = binders of probe aHhip on microarray, primary screen, stem cell growth factor project, biochemical, small-molecule microarray, fluorescence 635/667 (AID 1087); conditions: higher = more signal;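 also: score merges spot fluorescence at 667nm with spot signal to noise ratio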

Row | SMILES | composite z-score [1] | composite z-score [2] | composite z-score [3] | composite z-score [4] | composite z-score [5] | composite z-score [6] | composite z-score [7] | z-score [8] | composite z-score [9] | composite z-score [10]
1 | CCCCO[C@H]1C[C@H]2C(Br)=C[C@@]1(CO)C(=O)[C@]21CO1 | -0.599 | 0.407 | -0.0785 | -0.367 | -0.0029 | -0.534 | -0.802 | 0.715 (inactive) | 0.162 | -0.156
2 | O=C(NCC(F)(F)F)[C@@H]1c2ccccc2C(=O)N(Cc2ccccc2Cl)[C@H]1c1ccc(CO)cc1 | 1.39 | -0.338 | -0.0964 | -0.601 | -1.37 | -0.341 | 1.39 | -1.3 (inactive) | 0.214 | -0.47
3 | CO[C@H]1O[C@H](CO)[C@@H](OC(=O)CCc2ccccc2)[C@@H]2OC(=O)[C@H](Cc3cccc(Br)c3)C/C=C/C[C@@H](Cc3cccc(Br)c3)C(=O)O[C@@H]12 | 0.617 | 0.361 | -0.139 | -0.722 | -1.2 | 0.964 | -0.0592 | -2.01 (inactive) | 0.0729 | -0.134
4 | CCOC(=O)[C@H]1C/C=C/C[C@H](C(=O)OCC)C(=O)O[C@H]2[C@@H](OC)O[C@H](CO)[C@@H](OC(=O)Nc3ccc(Br)cc3)[C@@H]2OC1=O | 0.762 | 0.475 | -0.108 | 0.28 | 0.798 | 0.991 | 1.29 | 0.892 (inactive) | 0.449 | -0.0613
5 | CO[C@H]1COC(=O)[C@H](C)NC(=O)CC=C[C@@H](C)[C@H](NS(=O)(=O)c2ccc(C)cc2)COC(=O)[C@@H](OCc2ccccc2)C=C[C@@H]1C | -0.452 | 0.148 | -0.183 | -0.0799 | -0.563 | -0.157 | -0.477 | -0.0584 (inactive) | -0.234 | -0.0237
6 | COC(=O)C[C@H]1O[C@]2(C(=O)N(Cc3ccccc3)c3ccc(I)cc32)[C@@H](C)[C@@H]1[Si](C)(C)c1ccc(OC)cc1 | 0.224 | -0.529 | -0.22 | 0.262 | -0.385 | -0.121 | -0.241 | 0.184 (inactive) | -0.145 | -0.16
7 | CC(=O)NCCCC[C@@H]1NC(=O)[C@@H]2C[C@H](C(=O)NCCCCCNC(=O)CS)[C@H](c3ccc(O)cc3)N2C1=O | 0.123 | -0.383 | -0.226 | -1.38 | -0.83 | 0.0942 | 1.15 | -1.14 (inactive) | -0.735 | -0.388
8 | CC(C)[C@H]1NC(=O)[C@@]23C(=O)N[C@@H](Cc4ccccc4)C2[C@H](C)[C@@]2(C)O[C@H]2C3/C=C/C/C=C\CNC(=O)[C@H](C)NC1=O (stereo not given in full) | 0.11 | -0.663 | -0.164 | 0.51 | -1.59 | -0.967 | 0.754 | 0.194 (inactive) | -0.367 | -0.399
9 | C=C(C(=O)CC[C@H](OC(=O)c1ccccc1-c1ccccc1C(=O)O)c1ccc(CO)o1)C(C)C | -0.547 | -0.113 | -0.0974 | 0.959 | -0.0673 | 1.25 | 1.33 | 0.112 (inactive) | 0.0357 | -0.0645
10 | CC(C)CN1C(=O)[C@@]2(Cc3ccccc31)c1ccccc1C(=O)N(C1CCCCC1)[C@H]2c1ccc(CO)cc1 | 0.523 | -0.21 | -0.172 | -0.538 | -1.08 | -0.388 | -0.0501 | 0.172 (inactive) | -0.382 | -0.226
11 | CN(C)C(=O)[C@@]1(Cc2ccccc2N=[N+]=[N-])N=C(c2ccc(OCCCO)cc2)O[C@H]1c1ccccc1CN=[N+]=[N-] | 0.832 | 2.05 | 0.0914 | 0.665 | 1.56 | 1.56 | 1.23 | -2.27 (inactive) | 0.961 | 0.0274
12 | CN1C(=O)C2C=CC(C(O)c3ccc(N(C)C)cc3)N(Nc3ccc([N+](=O)[O-])cc3[N+](=O)[O-])C2C1=O (stereo not given) | 1.56 | 0.989 | 0.126 | 0.739 | 1.6 | 1.25 | 1.31 | 2 (inactive) | 1.29 | -0.0296
13 | Cc1ccc(S[C@]2(C(=O)NCCN3CCOCC3)CC(=O)N(C3Cc4ccccc4C3)[C@@H]2c2ccc(CO)cc2I)cc1 | 1.1 | 0.677 | -0.19 | -0.761 | -1.11 | 1.69 | 0.544 | -0.974 (inactive) | 0.336 | -0.0994
